# Measurements from PubChem BioAssay (NCATS).
# Records with an inconclusive call do not appear. Calls of active or inactive are those of the source. Calls follow the shape of the dose curve; as a rule, active = well fitted cell-killing curve with a large enough effect; inconclusive = small, poorly fitted or top-dose-only effect, or effect the other way; inactive = no such curve, though single readings can be large or run the other way.
# Legend:
# [1] = Quantitative High-Throughput drug screen in 47 multiple myeloma cell lines against the NCATS MIPE library collection: Karpas25_ECACC cell viability assay (AID 1918968; also: nearly all actives have a fitted effect of over 35% in size)
# Summary of the method: (§1)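 We plated 500 myeloma cells per well, pinned in MIPE 4.0 compounds, and incubated for 48 hours at 37C. ATP was then quantified with CellTiter-Glo, with DMSO and media-only wells defining 100% and 0%.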
# [2] = Quantitative High-Throughput drug screen in 47 multiple myeloma cell lines against the NCATS MIPE library collection: KMS27_JCRB cell viability assay (AID 1918970); also: nearly all actives have a fitted effect of over 30% in size
# Summary of the method: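 Viability inhibition screen, 48 h compound exposure, luminescent ATP read-out.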
# [3] = Quantitative High-Throughput drug screen in 47 multiple myeloma cell lines against the NCATS MIPE library collection: KMS12BM_JCRB cell viability assay (AID 1918971); also: nearly all actives have a fitted effect of over 35% in size
# Summary of the method: (§2)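 Relative luminescence from CellTiter-Glo served as the viability signal, referenced to DMSO-treated (100%) and cell-free medium (0%) controls. Treatment lasted 48 hours at 37C with 500 cells per well.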
# [4] = Quantitative High-Throughput drug screen in 47 multiple myeloma cell lines against the NCATS MIPE library collection: KMS12PE_JCRB cell viability assay (AID 1918972); also: nearly all actives have a fitted effect of over 30% in size
# Summary of the method: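 Viability readout: CellTiter-Glo luminescence following 5 min room-temperature incubation with reagent. Prior exposure: 48 h, 37C, humidified 5% CO2, 500 cells per well.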
# [5] = Quantitative High-Throughput drug screen in 47 multiple myeloma cell lines against the NCATS MIPE library collection: MMM1_PLB cell viability assay (AID 1918976); also: nearly all actives have a fitted effect of over 35% in size
# Summary of the method: (§3)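 Cells were exposed to library compounds for 48 hours, after which ATP was measured by CellTiter-Glo. Signal was taken as median relative luminescence units.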
# [6] = Quantitative High-Throughput drug screen in 47 multiple myeloma cell lines against the NCATS MIPE library collection: MOLP8_DSMZ cell viability assay (AID 1918977); also: nearly all actives have a fitted effect of over 45% in size
# Summary of the method: as §3
# [7] = Quantitative High-Throughput drug screen in 47 multiple myeloma cell lines against the NCATS MIPE library collection: KMS26_JCRB cell viability assay (AID 1918975); also: nearly all actives have a fitted effect of over 45% in size
# Summary of the method: as §2
# [8] = Quantitative High-Throughput drug screen in 47 multiple myeloma cell lines against the NCATS MIPE library collection: KMS20_JCRB cell viability assay (AID 1918973); also: nearly all actives have a fitted effect of over 45% in size
# Summary of the method: as §1
# [9] = Quantitative High-Throughput drug screen in 47 multiple myeloma cell lines against the NCATS MIPE library collection: KMS21BM_JCRB cell viability assay (AID 1918974); settings: ATP luminescence, 48 h; viability: at 45.8 µM (top of the series) unless noted
# Summary of the method: as §1
# Potency is read from the fitted curve at half-maximal effect.
structure (smiles),measurement,setting,value
Cc1c(O)cccc1C(=O)N[C@@H](CSc1ccccc1)[C@H](O)CN1C[C@H]2CCCC[C@@H]2C[C@@H]1C(=O)NC(C)(C)C,Potency,[1],14.8 µM (active)
same,Potency,[2],16.6 µM (active)
same,Potency,[3],20.9 µM (active)
same,Potency,[4],10.5 µM (active)
same,Potency,[5],20.9 µM (active)
same,Potency,[6],16.6 µM (active)
CC(C)C(=O)Nc1ncc(-c2cc(C(F)F)nn2-c2c(Cl)cccc2Cl)s1,Potency,[1],20.9 µM (active)
same,Potency,[2],14.8 µM (active)
same,Potency,[3],26.4 µM (active)
same,Potency,[4],16.6 µM (active)
CC(=O)O[C@]1(C(C)=O)CC[C@@H]2[C@@H]3C[C@H](C)C4=CC(=O)CC[C@]4(C)[C@H]3CC[C@@]21C,Potency,[1],18.7 µM (active)
same,Potency,[2],inactive
same,Potency,[3],16.6 µM (active)
same,Potency,[4],inactive
same,Potency,[7],23.5 µM (active)
same,Potency,[5],20.9 µM (active)
CO[C@@H](C(=O)N1Cc2[nH]nc(NC(=O)c3ccc(N4CCN(C)CC4)cc3)c2C1)c1ccccc1,Potency,[1],16.6 µM (active)
same,Potency,[2],23.5 µM (active)
same,Potency,[8],16.6 µM (active)
same,Potency,[9],1.87 µM (active)
N#CC(=C(N)Sc1ccccc1N)C(C#N)=C(N)Sc1ccccc1N,Potency,[1],8.33 µM (active)
same,Potency,[2],18.7 µM (active)
same,Potency,[3],inactive
same,Potency,[4],23.5 µM (active)
same,Potency,[7],1.32 µM (active)
CC1CCC(C(=O)N(c2cc(C#CC(C)(C)C)sc2C(=O)O)C2CCC(O)CC2)CC1 (centres undefined),Potency,[2],inactive
same,Potency,[4],inactive
CC(C)OC(=O)C(C)(C)Oc1ccc(C(=O)c2ccc(Cl)cc2)cc1,Potency,[3],13.2 µM (active)
same,Potency,[7],11.8 µM (active)
same,Potency,[5],18.7 µM (active)
CC1(C)O[C@H]2C[C@@H]3[C@H]4CCC5=CC(=O)C=C[C@]5(C)[C@@]4(F)[C@@H](O)C[C@]3(C)[C@]2(C(=O)CO)O1,Potency,[4],inactive
same,Potency,[7],inactive
CN(C)C1CCN(C(=O)c2ccc(NC(=O)Nc3nc(N4CCOCC4)nc(N4CCOCC4)n3)cc2)CC1,Potency,[3],0.0083 µM (active)
same,Potency,[4],0.105 µM (active)
same,Potency,[8],0.105 µM (active)
same,Potency,[5],0.0235 µM (active)
COc1cc(N2CCC(N3CCN(C)CC3)CC2)ccc1Nc1ncnc(Nc2ccccc2S(=O)(=O)C(C)C)n1,Potency,[3],23.5 µM (active)
same,Potency,[4],inactive
same,Potency,[9],inactive
O=C(Nc1ccccc1Br)N[C@@H]1CCN(c2ccc(C(F)(F)F)cn2)C1,Potency,[1],18.7 µM (active)
same,Potency,[4],inactive
same,Potency,[5],23.5 µM (active)
same,Potency,[6],inactive
COc1ccc2cc(-c3nc(-c4ccc(S(C)=O)cc4)[nH]c3-c3ccncc3)ccc2c1 (centres undefined),Potency,[1],26.4 µM (active)
same,Potency,[8],7.43 µM (active)
same,Potency,[6],inactive
CO[C@H]1C[C@@H]2CC[C@@H](C)[C@@](O)(O2)C(=O)C(=O)N2CCCC[C@@H]2C(=O)O[C@H]([C@H](C)C[C@@H]2CC[C@H](OC(=O)C(C)(CO)CO)[C@H](OC)C2)CC(=O)[C@H](C)C=C(C)[C@@H](O)[C@@H](OC)C(=O)[C@H](C)C[C@H](C)C=CC=CC=C1C,Potency,[1],13.2 µM (active)
same,Potency,[8],11.8 µM (active)
CC(C)[C@H](CO)Nc1nc(Nc2ccc(C(=O)O)c(Cl)c2)c2ncn(C(C)C)c2n1,Potency,[5],23.5 µM (active)
O=C1NC(=O)C(=Cc2cccc(C(F)(F)F)c2)S1,Potency,[3],20.9 µM (active)
same,Potency,[9],8.33 µM (active)
same,Potency,[5],23.5 µM (active)
same,Potency,[6],inactive
NC(=O)c1cccc2[nH]c(-c3ccc([C@H]4CCCN4)cc3F)nc12,Potency,[2],23.5 µM (active)
COCCCCC(=NOCCN)c1ccc(C(F)(F)F)cc1,Potency,[3],20.9 µM (active)
same,Potency,[4],inactive
CN(C)CCC=C1c2ccccc2COc2ccc(CC(=O)O)cc21,Potency,[2],inactive
same,Potency,[3],inactive
same,Potency,[4],inactive
same,Potency,[8],inactive
COc1cccc([C@@H](C)NCCCc2ccccc2Cl)c1,Potency,[3],inactive
same,Potency,[9],16.6 µM (active)
same,Potency,[7],inactive
same,Potency,[6],inactive
N#C[C@H]1C[C@H]2C[C@@H]2N1C(=O)[C@@H](N)C12CC3CC(CC(O)(C3)C1)C2,Potency,[2],inactive
same,Potency,[4],inactive
same,Potency,[5],1.48 µM (active)
OC[C@H]1O[C@@H](Oc2cc(O)cc(C=Cc3ccc(O)cc3)c2)[C@H](O)[C@@H](O)[C@H]1O,Potency,[2],inactive
same,Potency,[3],inactive
same,Potency,[4],inactive
same,Potency,[7],inactive
same,Potency,[6],inactive
COc1ccc2c3c1OC1C[C@@H](O)C=C[C@@]31CCN(C)C2 (some centres undefined),Potency,[2],inactive
same,Potency,[4],inactive
CC=CC[C@@H](C)C(=O)[C@H]1C(=O)N[C@@H](C(C)C)C(=O)N(C)CC(=O)N(C)[C@@H](CC(C)C)C(=O)N[C@@H](C(C)C)C(=O)N(C)[C@@H](CC(C)C)C(=O)N[C@@H](C)C(=O)N[C@H](C)C(=O)N(C)[C@@H](CC(C)C)C(=O)N(C)[C@@H](CC(C)C)C(=O)N(C)[C@@H](C(C)C)C(=O)N1C,Potency,[2],4.69 µM (active)
same,Potency,[3],23.5 µM (active)
same,Potency,[4],inactive
same,Potency,[8],1.32 µM (active)
same,Potency,[5],5.26 µM (active)
Clc1cc(Cl)cc(CNc2ncncc2-c2ccc3c(c2)OCO3)c1,Potency,[2],18.7 µM (active)
same,Potency,[6],inactive
COc1ccc(Cc2nccc3cc(OC)c(OC)cc23)cc1OC,Potency,[3],16.6 µM (active)
same,Potency,[9],inactive
same,Potency,[5],23.5 µM (active)
COc1ccc(-c2cc(=O)c3c(O)cc(O)cc3o2)cc1O,Potency,[1],3.72 µM (active)
same,Potency,[4],5.9 µM (active)
same,Potency,[8],4.18 µM (active)
same,Potency,[7],5.9 µM (active)
same,Potency,[5],0.935 µM (active)
COc1ncc(-c2ccc3nccc(-c4ccnnc4)c3c2)cc1NS(=O)(=O)c1ccc(F)cc1F,Potency,[3],0.0662 µM (active)
same,Potency,[4],0.0935 µM (active)
same,Potency,[7],0.0526 µM (active)
CN[C@@H](C)C(=O)N[C@H]1CN(C(=O)CC(C)C)CC[C@H]2CC[C@@H](C(=O)NC(c3ccccc3)c3ccccc3)N2C1=O,Potency,[3],26.4 µM (active)
same,Potency,[4],3.72 µM (active)
same,Potency,[6],inactive
Clc1ccc(COC(Cn2ccnc2)c2ccc(Cl)cc2Cl)cc1 (centres undefined),Potency,[4],23.5 µM (active)
same,Potency,[6],inactive
C=CCc1ccc(O)c(-c2ccc(O)c(CC=C)c2)c1,Potency,[2],23.5 µM (active)
same,Potency,[4],20.9 µM (active)
same,Potency,[8],23.5 µM (active)
CC(C)n1nc(-c2ccc3oc(N)nc3c2)c2c(N)ncnc21,Potency,[3],0.0526 µM (active)
same,Potency,[8],0.0418 µM (active)
same,Potency,[7],0.132 µM (active)
same,Potency,[5],0.0026 µM (active)
